{"source": "PubChem BioAssay (NCI)", "note": "The panel holds about 83,000 compounds, 20% with a hit somewhere; the sample as a whole holds those more often.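 Interpretation: 100, growth as untreated; towards 0, rising growth inhibition; 0, no net growth; 0 to -100, cell death. Compounds scoring below 10 were considered active.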 Values without a mark were called inactive. Activity calls are given as the source filed them.", "data": [{"tested_on": "RPMI-8226 leukemia", "experiment": "NCI-60 one-dose screen, 48 h (100 = growth as untreated, 0 = no growth, -100 = all killed)", "details": "10 µM unless noted", "values": [{"compound": "Cn1c(=O)c2[nH]c(SC/C(=N/O)c3ccc(Br)cc3)nc2n(C)c1=O", "growth": "59.4%"}, {"compound": "Cc1c2ncccc2nc2[nH]c3ccc(OCCN(C)C)cc3c12", "growth": "-31.6% (active)"}, {"compound": "COc1ccc(-c2cc(C(=O)N3N=C(c4ccc(N)cc4)CC3c3ccc(Cl)cc3)c3ccccc3n2)cc1", "note": "(stereo not drawn)", "growth": "16.2%"}, {"compound": "Cc1oc(-c2ccc(Cl)cc2)nc1C1=NN(C(=O)c2ccncc2)C(c2ccccc2)C1", "note": "(stereo not drawn)", "growth": "80.3%"}, {"compound": "Nc1cc(C(=O)O)cc(-n2c(O)c(C=C3N=c4ccccc4=N3)sc2=S)c1", "growth": "100%"}, {"compound": "Nc1ncnc2c1N=C(c1ccc(F)cc1)CC(c1cccc(Nc3ccnc4cc(Cl)ccc34)c1)N2", "note": "(stereo not drawn)", "growth": "25.9%"}, {"compound": "CCNC(=O)N1CCc2c(Br)c3c(c(OC)c2C1Cc1ccc(OC)cc1)OCO3", "note": "(stereo not drawn)", "growth": "44.3%"}, {"compound": "Nc1nc2ccccc2c2c(=O)c3cc(Cl)ccc3sc12", "growth": "102%"}, {"compound": "Cc1ccc(S(=O)(=O)c2nc(-c3ccccc3)oc2SCC(N)=O)cc1", "growth": "96.8%"}, {"compound": "CCCN(CCSSCCNc1nc(N(C)O)nc(N(C)O)n1)c1nc(N(C)O)nc(N(C)O)n1", "growth": "42.6%"}, {"compound": "COc1cc(C=C2C(=O)NC(=S)NC2=O)cc(CN2CCCC2)c1O", "growth": "106%"}, {"compound": "Cc1cc(C)c2c(c1)N(C)c1ncnc(-n3c(C)nc4cc(C)ccc43)c1CC2C", "note": "(stereo not drawn)", "growth": "35%"}, {"compound": "COC1/C=C/OC2(C)Oc3c(C)c(O)c4c(O)c(c(/C=N/N(c5ccccc5)c5ccccc5)c(O)c4c3C2=O)NC(=O)C(C)=C/C=C/C(C)C(O)C(C)C(O)C(C)C(OC(C)=O)C1C", "note": "(stereo not drawn)", "growth": "22.6%"}, {"compound": "CN(C)Cc1cc(C(C)(C)C)cc(Br)c1O", "growth": "96.9%"}, {"compound": "COC(=O)c1ccc2c(c1)c1c(C)c3cnccc3c(C)c1n2C", "growth": "-15.4% (active)"}, {"compound": "CN(C)CCCn1c2c(c3cnccc3c1=O)C(=O)c1ccccc1-2", "growth": "-13.6% (active)"}, {"compound": "O=C(NNc1nc2cc(F)ccc2n2c(CN3CCOCC3)ccc12)c1ccccc1", "growth": "10.9%"}, {"compound": "CCOC(=O)C/C(=N\\Nc1cc(=O)[nH]c2ccc(OC)cc12)C(=O)OCC", "growth": "68.5%"}, {"compound": "COc1ccc(/C=C(/C(=O)N2CCNCC2)c2cc(OC)c(OC)c(OC)c2)cc1O", "growth": "9.6% (active)"}, {"compound": "COC(=O)[C@]1(C)CCC[C@]2(C)[C@H]3C[C@@H]4[C@H]5[C@@H]6CC/C(=N\\OCC/C(N)=N/O)[C@H]5[C@@]3(CC[C@H]21)CC4(C(C)C)O6", "growth": "39.1%"}, {"compound": "CC/C(=C(\\c1ccc(Cl)cc1)c1ccc(OCCN2CCCCC2)cc1)c1ccc(O)cc1", "growth": "1.63% (active)"}, {"compound": "CCN(CC)CCOc1ccc(/C(=C(\\C)Cc2ccc(OC)cc2)c2ccc(OC(=O)NCc3ccccc3)cc2)cc1", "growth": "3.04% (active)"}, {"compound": "O=[N+]([O-])c1c(O)c(Cl)cc(Cl)c1Cl", "growth": "97.9%"}, {"compound": "C=CC(=O)Nc1cccc(Oc2nccc(Nc3nnc(-c4ccc(Br)cc4)s3)n2)c1", "growth": "87.4%"}, {"compound": "O=S(=O)(Nc1ccc2ccccc2c1)c1ccc(-c2cnc(C3CC3)o2)cc1", "growth": "12%"}, {"compound": "CCCCCc1ccc(S(=O)(=O)Nc2ccc3nc(N)oc3c2)cc1", "growth": "38.4%"}, {"compound": "C=CCN=c1sc(-c2ccc3ccccc3c2)cn1NC(=O)c1cc2ccc1CCc1ccc(cc1)CC2", "growth": "25.8%"}, {"compound": "c1cc(OCCN2CCCCCC2)ccc1CNc1ccc2nc(CCC3CCCCC3)[nH]c2c1", "growth": "4.27% (active)"}, {"compound": "CC1=C2CC/C(C)=C/CC[C@]3(C)O[C@H]3CC/C(C)=C/[C@H]2OC1", "growth": "93.6%"}, {"compound": "COc1ccc(C(O)c2cc3c(N)c(C(=O)Nc4cccc5ccccc45)sc3nc2C)cc1", "note": "(stereo not drawn)", "growth": "18.3%"}, {"compound": "CCOc1ncc([N+](=O)[O-])c(OCC)n1", "growth": "84.8%"}, {"compound": "COc1ccc(C2[C@@H](Cl)C(=O)N2c2cc(OC)c(OC)c(OC)c2)cc1Cl", "note": "(stereo partly drawn)", "growth": "9.34% (active)"}, {"compound": "CS(=O)(=O)c1ccc(-c2nc3ccccc3n2CC(=O)N/N=C/c2ccccc2)cc1", "growth": "108%"}, {"compound": "CN1CCN(c2ccc(NC3=CC(=O)c4ncncc4C3=O)cc2)CC1", "growth": "-29.1% (active)"}, {"compound": "Cn1c(=O)[nH]c(=O)c2nc3c(nc21)-c1ccccc1C3=O", "growth": "108%"}, {"compound": "COc1ccc(-c2cc(C(=O)N3N=C(c4ccc(N)cc4)CC3c3ccc(Cl)cc3)c3cc(OC)ccc3n2)cc1", "note": "(stereo not drawn)", "growth": "20.9%"}, {"compound": "O=c1cc(CP(=O)(O)O)c2cc(O)c(-c3ccccc3)cc2o1", "growth": "99.2%"}, {"compound": "O=C1c2cccnc2C(=O)c2c1c(C(=O)OCCc1ccccn1)c1ccccn21", "growth": "-27.2% (active)"}, {"compound": "Cc1cc(C(=O)CCCC(=O)c2cc(C)c(O)c(C)c2)cc(C)c1O", "growth": "94.2%"}]}, {"tested_on": "OVCAR-8 ovarian", "experiment": "NCI-60 one-dose screen, 48 h (100 = growth as untreated, 0 = no growth, -100 = all killed)", "details": "10 µM unless noted", "values": [{"compound": "Cn1c(=O)c2[nH]c(SC/C(=N/O)c3ccc(Br)cc3)nc2n(C)c1=O", "growth": "26.5%"}, {"compound": "Cc1c2ncccc2nc2[nH]c3ccc(OCCN(C)C)cc3c12", "growth": "11.5%"}, {"compound": "COc1ccc(-c2cc(C(=O)N3N=C(c4ccc(N)cc4)CC3c3ccc(Cl)cc3)c3ccccc3n2)cc1", "note": "(stereo not drawn)", "growth": "14.2%"}, {"compound": "Cc1oc(-c2ccc(Cl)cc2)nc1C1=NN(C(=O)c2ccncc2)C(c2ccccc2)C1", "note": "(stereo not drawn)", "growth": "95.4%"}, {"compound": "Nc1cc(C(=O)O)cc(-n2c(O)c(C=C3N=c4ccccc4=N3)sc2=S)c1", "growth": "103%"}, {"compound": "Nc1ncnc2c1N=C(c1ccc(F)cc1)CC(c1cccc(Nc3ccnc4cc(Cl)ccc34)c1)N2", "note": "(stereo not drawn)", "growth": "82.2%"}, {"compound": "CCNC(=O)N1CCc2c(Br)c3c(c(OC)c2C1Cc1ccc(OC)cc1)OCO3", "note": "(stereo not drawn)", "growth": "49.8%"}, {"compound": "Nc1nc2ccccc2c2c(=O)c3cc(Cl)ccc3sc12", "growth": "99.2%"}, {"compound": "Cc1ccc(S(=O)(=O)c2nc(-c3ccccc3)oc2SCC(N)=O)cc1", "growth": "111%"}, {"compound": "CCCN(CCSSCCNc1nc(N(C)O)nc(N(C)O)n1)c1nc(N(C)O)nc(N(C)O)n1", "growth": "70.9%"}, {"compound": "COc1cc(C=C2C(=O)NC(=S)NC2=O)cc(CN2CCCC2)c1O", "growth": "108%"}, {"compound": "Cc1cc(C)c2c(c1)N(C)c1ncnc(-n3c(C)nc4cc(C)ccc43)c1CC2C", "note": "(stereo not drawn)", "growth": "71.6%"}, {"compound": "COC1/C=C/OC2(C)Oc3c(C)c(O)c4c(O)c(c(/C=N/N(c5ccccc5)c5ccccc5)c(O)c4c3C2=O)NC(=O)C(C)=C/C=C/C(C)C(O)C(C)C(O)C(C)C(OC(C)=O)C1C", "note": "(stereo not drawn)", "growth": "63.3%"}, {"compound": "CN(C)Cc1cc(C(C)(C)C)cc(Br)c1O", "growth": "106%"}, {"compound": "COC(=O)c1ccc2c(c1)c1c(C)c3cnccc3c(C)c1n2C", "growth": "0.0639% (active)"}, {"compound": "CN(C)CCCn1c2c(c3cnccc3c1=O)C(=O)c1ccccc1-2", "growth": "-11.3% (active)"}, {"compound": "O=C(NNc1nc2cc(F)ccc2n2c(CN3CCOCC3)ccc12)c1ccccc1", "growth": "13.1%"}, {"compound": "CCOC(=O)C/C(=N\\Nc1cc(=O)[nH]c2ccc(OC)cc12)C(=O)OCC", "growth": "103%"}, {"compound": "COc1ccc(/C=C(/C(=O)N2CCNCC2)c2cc(OC)c(OC)c(OC)c2)cc1O", "growth": "52.1%"}, {"compound": "COC(=O)[C@]1(C)CCC[C@]2(C)[C@H]3C[C@@H]4[C@H]5[C@@H]6CC/C(=N\\OCC/C(N)=N/O)[C@H]5[C@@]3(CC[C@H]21)CC4(C(C)C)O6", "growth": "73.2%"}, {"compound": "CC/C(=C(\\c1ccc(Cl)cc1)c1ccc(OCCN2CCCCC2)cc1)c1ccc(O)cc1", "growth": "62.6%"}, {"compound": "CCN(CC)CCOc1ccc(/C(=C(\\C)Cc2ccc(OC)cc2)c2ccc(OC(=O)NCc3ccccc3)cc2)cc1", "growth": "68.7%"}, {"compound": "O=[N+]([O-])c1c(O)c(Cl)cc(Cl)c1Cl", "growth": "101%"}, {"compound": "C=CC(=O)Nc1cccc(Oc2nccc(Nc3nnc(-c4ccc(Br)cc4)s3)n2)c1", "growth": "98.5%"}, {"compound": "O=S(=O)(Nc1ccc2ccccc2c1)c1ccc(-c2cnc(C3CC3)o2)cc1", "growth": "24.6%"}, {"compound": "CCCCCc1ccc(S(=O)(=O)Nc2ccc3nc(N)oc3c2)cc1", "growth": "53.8%"}, {"compound": "C=CCN=c1sc(-c2ccc3ccccc3c2)cn1NC(=O)c1cc2ccc1CCc1ccc(cc1)CC2", "growth": "65.5%"}, {"compound": "c1cc(OCCN2CCCCCC2)ccc1CNc1ccc2nc(CCC3CCCCC3)[nH]c2c1", "growth": "65.6%"}, {"compound": "CC1=C2CC/C(C)=C/CC[C@]3(C)O[C@H]3CC/C(C)=C/[C@H]2OC1", "growth": "95.8%"}, {"compound": "COc1ccc(C(O)c2cc3c(N)c(C(=O)Nc4cccc5ccccc45)sc3nc2C)cc1", "note": "(stereo not drawn)", "growth": "10.9%"}, {"compound": "CCOc1ncc([N+](=O)[O-])c(OCC)n1", "growth": "105%"}, {"compound": "COc1ccc(C2[C@@H](Cl)C(=O)N2c2cc(OC)c(OC)c(OC)c2)cc1Cl", "note": "(stereo partly drawn)", "growth": "9.75% (active)"}, {"compound": "CS(=O)(=O)c1ccc(-c2nc3ccccc3n2CC(=O)N/N=C/c2ccccc2)cc1", "growth": "112%"}, {"compound": "CN1CCN(c2ccc(NC3=CC(=O)c4ncncc4C3=O)cc2)CC1", "growth": "-53.2% (active)"}, {"compound": "Cn1c(=O)[nH]c(=O)c2nc3c(nc21)-c1ccccc1C3=O", "growth": "105%"}, {"compound": "COc1ccc(-c2cc(C(=O)N3N=C(c4ccc(N)cc4)CC3c3ccc(Cl)cc3)c3cc(OC)ccc3n2)cc1", "note": "(stereo not drawn)", "growth": "56.4%"}, {"compound": "O=c1cc(CP(=O)(O)O)c2cc(O)c(-c3ccccc3)cc2o1", "growth": "101%"}, {"compound": "O=C1c2cccnc2C(=O)c2c1c(C(=O)OCCc1ccccn1)c1ccccn21", "growth": "-14% (active)"}, {"compound": "Cc1cc(C(=O)CCCC(=O)c2cc(C)c(O)c(C)c2)cc(C)c1O", "growth": "104%"}]}]}
